Screening results from PubChem BioAssay.
APOBEC3A inh: APOBEC3A ssDNA deaminase inhibitors, primary screen, selectivity assay for APOBEC3G inhibitor project, biochemical, FAM/TAMRA oligo cleavage fluorescence. DNA dC->dU-editing enzyme APOBEC-3A (Homo sapiens), P31941. AID 493011, 2011. inhibition, % at 20 µM. 0.41% of 330,000 active. recombinant A3A, FAM/TAMRA ssDNA deamination fluorescence;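 active = at least 40% inhibition at 20 µM here, with at most 30% in a related deaminase screen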
CendR NRP1 mod: modulators of CendR peptide binding to NRP-1, primary screen, biochemical, fluorescence polarization, uHTS; Neuropilin-1 (Homo sapiens), O14786; FAM-RPARPAR peptide binding to NRP-1; inhibition, % at 25 µM; 0.85% of 360,000 active; AID 602438, 2012;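 active = inhibition or corrected inhibition above about 18%, plus a signal ratio from 0.5 to 1.5, limit read from the data, passing the limit was not always enough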
ALR inh: inhibitors of human ALR sulfhydryl oxidase, primary screen, biochemical, H2O2 detection, HRP-luminol luminescence, single point. purified ALR, DTT oxidation. inhibition, % (no concentration beside the values). 3.8% of 290,000 active. AID 485317, 2010;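 active = mean replicate inhibition above about 79%, with every replicate also reaching it, limit read from the data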
Target sequence (P55789 whole entry, looked up): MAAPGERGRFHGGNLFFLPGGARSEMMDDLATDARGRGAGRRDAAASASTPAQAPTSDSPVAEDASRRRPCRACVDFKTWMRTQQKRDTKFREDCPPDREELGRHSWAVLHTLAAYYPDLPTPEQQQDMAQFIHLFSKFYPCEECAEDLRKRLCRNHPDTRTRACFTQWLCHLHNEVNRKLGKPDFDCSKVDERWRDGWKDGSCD
CR mimetic SO: reduction of superoxide in aged yeast, primary screen, HTS. 0.18% of 330,000 active. AID 2690, 2010. S. cerevisiae aged cells, superoxide DHE fluorescence; active compounds read low. superoxide response (% of plate mean), % at 10 µM;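 active = superoxide response under a set limit, about three screen SD below normal, cut at about 65% in these data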;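 also: yeast aged for seven days with compound at 30 °C before DHE staining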
PfM18AAP inh: PfM18AAP inhibitors, malaria aminopeptidase, primary screen, biochemical, QFRET, recombinant enzyme. AID 1822, 2009. 1.2% of 290,000 active. H-Glu-NHMec fluorogenic cleavage. inhibition, % at 7.35 µM. M18 aspartyl aminopeptidase (Plasmodium falciparum 3D7);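 active = inhibition above the campaign mean inhibition over all tested compounds plus 3 SD, cut at about 28% in these data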
A3G deaminase: APOBEC3G DNA deaminase inhibitors, primary screen, biochemical, fluorescence, single-stranded DNA substrate, uHTS. AID 493012, 2011. recombinant A3G, ssDNA deamination FAM/TAMRA fluorescence. DNA dC->dU-editing enzyme APOBEC-3G (Homo sapiens), Q9HC16. inhibition, % at 20 µM. 0.28% of 330,000 active;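 active = inhibition of at least 40% at 20 µM, with no more than 30% in the related APOBEC3A deaminase screen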
Target sequence (Q9HC16 whole entry, looked up): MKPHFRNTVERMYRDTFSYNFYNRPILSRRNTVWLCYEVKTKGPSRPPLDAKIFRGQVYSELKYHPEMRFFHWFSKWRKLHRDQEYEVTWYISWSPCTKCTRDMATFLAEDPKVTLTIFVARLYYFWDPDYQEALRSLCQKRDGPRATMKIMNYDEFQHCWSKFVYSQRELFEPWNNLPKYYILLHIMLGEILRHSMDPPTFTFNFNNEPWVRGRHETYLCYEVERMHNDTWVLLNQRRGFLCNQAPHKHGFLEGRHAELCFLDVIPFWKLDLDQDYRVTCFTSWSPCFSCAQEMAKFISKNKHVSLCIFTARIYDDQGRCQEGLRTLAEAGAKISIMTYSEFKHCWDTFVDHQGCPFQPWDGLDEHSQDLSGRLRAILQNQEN
Of the large screens only hits and unclear results are named; the others gave an inactive call; ! = not active in a repeat. A selection: hits, their analogues and other compounds. The true share with any hit is near 5.2%.

CCN(CC(=O)NCc1ccc(Cl)cc1)C(=O)CCc1ccccc1	none
Cc1cccc(NC(=O)/C(C#N)=C\c2cccnc2)c1	none
Cc1ccccc1NC(=O)CCC(=O)N/N=C/c1cccnc1	CendR NRP1 mod 22
COc1ccc(-c2csc(C(C)(NC(C)=O)c3ccc(OC)cc3)n2)cc1 (stereo not drawn)	none (no result: APOBEC3A inh, ALR inh, CR mimetic SO, PfM18AAP inh, A3G deaminase)
COc1ccc(Cc2nnc(SCC(=O)Nc3ccc(N4CCOCC4)cc3)n2C)cc1	none
O=C1NC(=O)C2(COC(c3cccc([N+](=O)[O-])c3)OC2)S1 (stereo not drawn)	none
Cc1nc(-c2ccccc2)sc1C1(C)CC(c2ccccc2F)=NO1 (stereo not drawn)	none (no result: PfM18AAP inh)
Cc1ccc(C(=O)NN2CCOCC2)cc1	ALR inh 98.2
FC(F)(F)c1ccc(-c2n[nH]c(=S)o2)nc1	none
Cc1cccc(C)c1NC(=O)C(=O)NCCCN1CCOCC1	none
CN(C)CC/C=C1/c2ccccc2Sc2ccc(Cl)cc21	CendR NRP1 mod 27!
O=C(Nc1cccc(S(=O)(=O)N2CCCCC2)c1)c1cc2ccccc2o1	none (no result: PfM18AAP inh)
O=C(CCN1CCCC1)c1cccs1	ALR inh 98
COc1ccc(NC(=O)CSCC(=O)Nc2sccc2C#N)cc1	ALR inh 99 (no result: PfM18AAP inh)
Clc1ccc(Cl)c(OCCN2CCCC2)c1	none
CCN(CC)CCN1C(=O)C2C(C(=O)Nc3cccc(SC)c3)C3C=CC2(O3)C1C(=O)NC1CCCC(C)C1C (stereo not drawn)	none
CCC1CCCCN1S(=O)(=O)c1ccc(C(=O)Nc2nnc(C3=COCCO3)o2)cc1 (stereo not drawn)	ALR inh 95
O=C(/C=C/c1cccnc1)c1ccc(NC(=O)c2cccc(Br)c2)cc1	CendR NRP1 mod 19
Cc1c(NC(=O)CSc2nnc(-c3ccco3)n2-c2ccccc2)c(=O)n(-c2ccccc2)n1C	none
CCOc1ccc(CNc2nc3ccccc3n2CCN2CCOCC2)cc1	ALR inh 97
COc1ccc(-c2csc(N)n2)cc1F	ALR inh 95.7
COc1cc(C2C(C#N)=C(N)N(N(C)C)C3=C2C(=O)CCC3)ccc1O (stereo not drawn)	none (no result: APOBEC3A inh, A3G deaminase)
Cc1ccc(S(=O)(=O)N2CC(C)C(=O)CC2C)cc1 (stereo not drawn)	none (no result: ALR inh)
Cc1nnc(N/N=C/c2ccc(-c3ccccc3F)o2)n1N	PfM18AAP inh 52
O=C(O)CNC(=O)C1CCCN1C(=O)CNC(=O)OCc1ccccc1 (stereo not drawn)	none
COc1cc2c(cc1NC(=O)CSc1ccc(C)cc1)oc1ccccc12	none
CCN(Cc1ccncc1)S(=O)(=O)c1ccc(C(C)=O)cc1	ALR inh 90
CCCCn1nc2cc(C(=O)NCc3cc(C(F)(F)F)cc(C(F)(F)F)c3)ccc2c1OC	CendR NRP1 mod 26.6 (no result: CR mimetic SO)
CC1=NN(c2ccccc2)C(=O)C1(C)C	none
CN(C)c1ccc(NC(=O)C[n+]2ccccc2)cc1	ALR inh 99
Cn1c(-c2ccc(F)cc2)cnc1NCc1cc2c(cc1[N+](=O)[O-])OCO2	ALR inh 93
Cc1cccc(Nc2nc(N)nc(CN3CCN(c4ccccc4F)CC3)n2)c1	none
COc1ccc(N=C(C)C2=C(O)COC2=O)cc1	none
Cc1nnc(SCC(=O)N2CCN(c3cccc(Cl)c3)CC2)n1C1CC1	none (no result: PfM18AAP inh)
COc1ccc(CC(=O)N/N=C(\C)CC(=O)Nc2ccc3c(c2)OCCO3)cc1OC	none
CCOC(=O)c1cnc(SCC(=O)NNC(=O)c2ccco2)nc1N	none (no result: ALR inh)
Cc1[nH]n(-c2ccccc2)c(=O)c1C(c1ccc(O)c([N+](=O)[O-])c1)c1c(C)[nH]n(-c2ccccc2)c1=O	none
COc1ccccc1N/N=C(\C#N)C(=N)N1CCOCC1	ALR inh 82
O=C(CS(=O)(=O)c1ccccc1)Nc1nc(-c2ccccc2)cs1	ALR inh 99
CCOC(=O)C(C)Oc1ccc(C2NC(=O)NC(C)=C2C(C)=O)cc1Br (stereo not drawn)	none
N#C/C(=C\c1cccs1)c1nc2ccccc2[nH]1	none (no result: APOBEC3A inh, ALR inh, A3G deaminase)
Cc1cccc(-n2ncc3c(NC(C)C)ncnc32)c1	none
O=C(c1ccc(CS(=O)(=O)c2ccc(Br)cc2)o1)N1CCCC1	ALR inh 96
O=c1c2ccccc2cnn1Cc1n[nH]c(=S)n1C1CC2CCC1C2 (stereo not drawn)	ALR inh 86
C=CCn1c(NC(=O)c2ccccc2)nc2ccccc21	CendR NRP1 mod 26.3
Cc1cccc(N(Cc2ccccc2)C(=O)CN2C(=O)NC3(CCCCC3C)C2=O)c1 (stereo not drawn)	none (no result: PfM18AAP inh)
Cc1ccc(OCCn2c(Br)nc3c2c(=O)n(C)c(=O)n3C)cc1	none
Cc1cc(C)c2sc(N(CCN(C)C)C(=O)c3cc(Cl)sc3Cl)nc2c1	none
COc1ccc(C2CC(C(F)(F)F)n3nc(C(=O)O)c(Cl)c3N2)cc1OC (stereo not drawn)	CendR NRP1 mod 35.3
O=C(CCNc1ccccc1)c1cccc([N+](=O)[O-])c1	ALR inh 98
S=C(N=Nc1ccccc1)NNc1ccccc1	ALR inh 99
COCCn1c(C)cc(C(=O)COC(=O)c2ccc3c(c2)NC(=O)CS3)c1C	ALR inh 98
CC1(C)Cc2c(c(N3CCCC3)nc3sc(C(=O)Nc4ccccc4)c(N)c23)CO1	none
CCCC(C)NNC(=O)c1cc2ccccc2[nH]1 (stereo not drawn)	none
CCN(CC)CC(O)CN1c2ccccc2Sc2ccccc21 (stereo not drawn)	ALR inh 98.5
O=C(O)c1cc(-c2ccc(/C=C3\NC(=O)N(c4ccc(Cl)cc4)C3=O)o2)ccc1Cl	none
CN(C)S(=O)(=O)c1ccc(C(=O)NCc2nnc(SCC(=O)N3CCCC3)o2)cc1	none
Cn1c(-c2ccccc2)cnc1NCc1cc2c(cc1[N+](=O)[O-])OCO2	ALR inh 98
O=C(CSc1nnc(CNC(=O)c2c(F)cccc2F)o1)Nc1ccc2c(c1)OCO2	ALR inh 98
C/C(=N\Nc1nc2ccccc2[nH]1)c1ccc(C)o1	ALR inh 99
Cc1cc(=O)oc(C)c1C(=O)Nc1ccc2nsnc2c1	CendR NRP1 mod 27.0
O=C(COc1ccccc1/C=C1\SC(=O)NC1=O)Nc1ccccc1	none (no result: ALR inh)
CCOc1ccc(Cc2nnc(SCC(N)=O)n2C)cc1	none (no result: ALR inh)
O=C(NCCc1ccccc1)c1ccc(Br)o1	CendR NRP1 mod 24.0
O=C(CN1CCN(c2ccccn2)CC1)Nc1ccccc1C(=O)Nc1ccccc1	none (no result: PfM18AAP inh)
CCOc1ccc(N=c2oc3cc(O)ccc3cc2C(=O)NCC2CCCO2)cc1 (stereo not drawn)	none
